An excerpt weighted towards active compounds, which were near 2.1% of everything screened.
aSyn yeast inh = alpha-synuclein toxicity inhibition in yeast. Yeast expressing alpha-synuclein, growth rescue, BacTiter-Glo, 24 h. Potency, µM (titrated, usually from 46.1 µM), for the others: at the top dose growth rescue (activation), most hits filed as activators. 0.14% of 370,000 active. AID 652106; also: % of control where 0% means no effect; nearly all actives have a fitted effect of over 65% in size
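Screening used galactose-induced yeast with toxic alpha-synuclein levels, exposed to compound for 24 hr at 30 deg C. Cell growth, read with BacTiter-Glo luminescence, gave the measured signal.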
Abeta rescue = restores growth of yeast expressing A-beta42 peptide. yeast expressing A-beta42, growth rescue, OD600, 48 h; response scale: 0% DMSO, 100% iron-clioquinol control. Potency, µM (highest dose often 46.1 µM), actives largely listed as activators. 0.063% of 410,000 active. AID 1347071; also: nearly all actives have a fitted effect of over 55% in size
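Growth rescue measured by 600 nm absorbance after 48 h yeast culture at 30 C with compound. Values normalized between DMSO and an equimolar ferric chloride plus clioquinol control.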
FUS suppressor = rescues growth of FUS-expressing yeast | S. cerevisiae FUS-expressing, growth rescue, OD600, 24 h | Potency, µM (doses to about 76.6 µM), actives largely listed as activators | 0.24% of 390,000 active | AID 1347120;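 also: plate controls were DMSO vehicle for no effect and reference control for full effect; nearly all actives have a fitted effect of over 55% in size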
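Steps: raffinose overnight preculture; dilution to OD 0.005 in 2% galactose minimal medium; compound addition (concentration series); 24hr at 30C, 99% humidity; absorbance read at 600 nm.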
TDP43 rescue = TDP-43 toxicity inhibition in yeast. TDP-43 expressing yeast growth rescue, BacTiter-Glo, 24 h. Potency, µM (highest dose often 46.1 µM), for inactives: top-dose growth rescue (activation), hits mostly activators. 1.8% of 410,000 active; also: % of control where 0% means no effect; nearly all actives have a fitted effect of over 50% in size
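Yeast cells expressing TDP-43 under galactose induction are exposed to compounds for 24 hr at 30 deg C. BacTiter-Glo luminescence measures growth, so protective compounds score as activators.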
* = called active by the depositor; i = inactive; ? = inconclusive; . = no result given; ! = not active in a repeat; [ ] = dose if it differs, or a comment. Calls follow the shape of the dose curve; as a rule, active = well fitted curve in the direction sought with a large enough effect; inconclusive = small, poorly fitted or top-dose-only effect, or another doubt; inactive = no such curve, though single readings can be large; an effect the other way counts as inactive or inconclusive. Potency is read from the fitted curve at half-maximal effect.

SMILES | aSyn yeast inh | Abeta rescue | FUS suppressor | TDP43 rescue
CCOc1cc(-c2nc(C)c(C(C)=O)n2O)ccc1OCC(=O)Nc1ccc(F)cc1 | -4% | i | i | 14µM*
Cc1cccc(N2C(=O)C(O)=C(C(=O)c3cccs3)C2c2ccc(F)cc2)n1 (stereo unspecified) | 8% | i | i | -13%
O=C(Nc1nc(-c2ccccn2)cs1)c1ccc2c(c1)OCCO2 | ? | 13µM* | i | ?
CCOC(=O)C1CCCN(C(=S)Nc2ccc(Nc3ccccc3)cc2)C1 (stereo unspecified) | ? | ? | ? | 22µM*
COc1ccc(COC(=O)CCN=C2NS(=O)(=O)c3ccccc32)cc1F | 0% | i | i | 4%
CN1CCN(CCCNC(=O)c2cc3c(-c4ccc(Cl)cc4)nn(C)c3s2)CC1 | 4% | i | i | -8%
CCC(C)Sc1ccc([C@@H]2[C@@H]3C(=O)N(C)C(=O)[C@@H]3[C@]3(C(=O)OC)CCCCN23)cc1OC (stereo partly specified) | 16% | i | i | ?
Cc1ccc(-n2nc(C)c3c(C(=O)Nc4ccc(C)cc4Cl)cc(C)nc32)cc1 | . | i | i | 10%
Cc1ccc(/C(N)=N/OC(=O)Cc2ccccc2)cc1 | -20% | i | i | 9%
Cc1cccc(S(=O)(=O)c2c(N)n(Cc3ccco3)c3nc4ccccc4nc23)c1 | 10% | i | . | 0%
CCN1C(=O)[C@H]2[C@@H](c3ccc(-c4ccc(Cl)c(Cl)c4)cc3)N3CCCC[C@@]3(C(=O)OC)[C@H]2C1=O | ? | i | i | 13%
Cc1cccc(NC(=S)NC(=O)Cc2ccccc2)c1C | 15% | 7.9µM* | i | ?
CCN1C(=O)[C@H]2[C@@H](c3ccc(-c4ccc(Cl)c(Cl)c4)c(OC)c3)N3CCCC[C@@]3(C(=O)OC)[C@H]2C1=O | ? | i | 25µM* | 3%
C#CCOCCOCCOCCNc1nc(N2CCN(C(=O)CCCCCCCCCCNC(=O)[C@H](CCCCN)n3cc(C[C@@H](C)CC)nn3)CC2)nc(N2CCN(C(=O)CCCCCCCCCCNC(=O)[C@H](CCCN=C(N)N)n3cc(C[C@@H](C)CC)nn3)CC2)n1 | -62% | i | 10µM* | -84%
S=C(Nc1ccccc1Oc1ccccc1)Nc1cccc(Cl)c1Cl | -6% | i | . | 22µM*
Fc1ccc(CNc2ncnc3onc(-c4ccc(F)cc4)c23)cc1 | 1% | i | i | 13µM*
Cc1nc2ccccc2c2nc3ccccc3n12 | ? | i | i | 13µM*
O=C(c1ccccc1)C1CCN(C(=O)c2c(F)cccc2F)CC1 | 8% | i | i | 11µM*
CCn1c(CC2C(=O)N(C)c3ccc(Br)cc32)nc2ccccc2c1=O (stereo unspecified) | . | i | i | 0%
Cc1ccccc1OCC(O)CN1CCC(C)CC1 (stereo unspecified) | -2% | i | i | -27%
O=C1c2ccccc2C(=O)c2c1cccc2N1CCCC1 | -23% | i | . | 14µM*
COc1cc2c(cc1OC)/C(=C/c1ccc(Cl)cc1)C(=O)OC2 | 13% | i | i | 22µM*
O=C(CCl)N1c2ccccc2SCC1c1ccccc1 (stereo unspecified) | -2% | i | i | 7.9µM*
COc1ccc(C(=O)C(=O)N2CCC(Cc3ccccc3)CC2)cc1OC | 0% | i | i | 11µM*
CC(=O)Nc1ccc(NC(=O)C2CCN(S(=O)(=O)c3ccc4c(c3)OCCO4)CC2)cc1 | 11%[1.84 µM] | i | i | -5%
SMILES | aSyn yeast inh | Abeta rescue | FUS suppressor | TDP43 rescue
Cc1ccccc1NC(=O)Cc1cccs1 | 0% | ? | i | 21%
COc1ccc2c(c1)OC[C@H]1[C@H]2N2C(=O)c3cc(F)ccc3NC(=O)[C@@]2(C)[C@H]1c1ccccc1 | 8% | i | i | 20µM*
CCOc1ccc2nc(SCC(=O)N(CC(C)C)c3c(N)n(CC(C)C)c(=O)[nH]c3=O)[nH]c2c1 | 1% | i | . | ?
CN1C(C(=O)N2CCc3ccccc3C2)=CC(c2ccc(F)cc2)=NS1(=O)=O | 1% | i | i | 13µM*
Cc1ccc(-c2nc3cc(C)c(Br)c(C)n3c2CC2CCCCC2)cc1 | -10% | i | i | 16%
Cc1ccc(C)c(N2CCN(C(=O)c3cc4ccc5cccnc5c4[nH]3)CC2)c1 | . | i | ? | 13µM*
CC(C)(C)C1CCc2nc(NC(=O)Cc3ccc(Cl)cc3)sc2C1 (stereo unspecified) | . | ? | i | 29%
O=C(/C=C/c1ccccc1)Nc1cccc(C(=O)N2CCCCC2)c1 | 0% | i | i | 18%
Fc1ccc(CNc2cc(-c3ccccc3)nc3nncn23)cc1 | . | i | ? | 18µM*
COc1ccc(-n2nc(C(=O)NCC(=O)NCC3COc4ccccc4O3)c3ccccc3c2=O)cc1OC (stereo unspecified) | 0% | i | 18µM* | -2%

Source: PubChem
